Laboratory results as given in the supplement of paper PMC6555819.

Legend:
Test in all cases: PBM binding z-score (relative to random genomic background probes); higher = stronger binding; sequences stand for … in GC…GCGATTGACAGCGTAGAATGAAGG
[1] = test system: FXR:RXRa (NR concentration 270 nM, RXRa partner concentration 90 nM)
Summary of the method: (§1)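 Scanned fluorescence from custom Agilent 4×180K protein-binding microarrays was regression-normalized. Binding z-scores use random background probes as reference. Ligand-free nuclear receptor dimers were incubated on the arrays for 1 h and detected with antibodies against each partner (one per run).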

[2] = test system: LXRa:RXRa (NR concentration 270 nM, RXRa partner concentration 90 nM)
Summary of the method: as §1

[3] = test system: LXRa homodimer (NR concentration 270 nM)
Summary of the method: as §1

[4] = test system: LXRb:RXRa (NR concentration 270 nM, RXRa partner concentration 90 nM)
Summary of the method: as §1

[5] = test system: LXRb homodimer (NR concentration 270 nM)
Summary of the method: as §1

[6] = test system: PPARa:RXRa (NR concentration 270 nM, RXRa partner concentration 90 nM)
Summary of the method: as §1

[7] = test system: PPARg:RXRa (NR concentration 180 nM, RXRa partner concentration 90 nM)
Summary of the method: as §1

[8] = test system: PPARg:RXRa 270nM:90nM, anti-RXR (NR concentration 270 nM, RXRa partner concentration 90 nM)
Summary of the method: as §1

[9] = test system: PPARg:RXRa 30nM:10nM, anti-RXR (NR concentration 30 nM, RXRa partner concentration 10 nM)
Summary of the method: as §1

[10] = test system: PPARg:RXRa 90nM:30nM, anti-RXR (NR concentration 90 nM, RXRa partner concentration 30 nM)
Summary of the method: as §1

[11] = test system: PPARg:RXRa DBDmut IVT, anti-RXR (DBD mutation: RXRa K156A/R161A, NR concentration 270 nM, RXRa partner concentration 90 nM)
Summary of the method: as §1

[12] = test system: PPARg:RXRa IVT, anti-PPARg (NR concentration 270 nM, RXRa partner concentration 90 nM)
Summary of the method: as §1

[13] = test system: PPARg DBDmut:RXRa IVT, anti-PPARg (DBD mutation: PPARg1 K132A/R137A, NR concentration 270 nM, RXRa partner concentration 90 nM)
Summary of the method: as §1

[14] = test system: PPARg DBDmut IVT, anti-PPARg (DBD mutation: PPARg1 K132A/R137A, NR concentration 270 nM)
Summary of the method: as §1

[15] = test system: PPARg homodimer (NR concentration 180 nM)
Summary of the method: as §1

[16] = test system: PXR:RXRa (NR concentration 270 nM, RXRa partner concentration 90 nM)
Summary of the method: as §1

[17] = test system: PXR homodimer (NR concentration 270 nM)
Summary of the method: as §1

[18] = test system: RARa:RXR (NR concentration 270 nM, RXRa partner concentration 90 nM)
Summary of the method: as §1

[19] = test system: RARa homodimer (NR concentration 270 nM)
Summary of the method: as §1

[20] = test system: RARb:RXRa (NR concentration 270 nM, RXRa partner concentration 90 nM)
Summary of the method: as §1

| Sequence | PBM binding z-score [1] | PBM binding z-score [2] | PBM binding z-score [3] | PBM binding z-score [4] | PBM binding z-score [5] | PBM binding z-score [6] | PBM binding z-score [7] | PBM binding z-score [8] | PBM binding z-score [9] | PBM binding z-score [10] | PBM binding z-score [11] | PBM binding z-score [12] | PBM binding z-score [13] | PBM binding z-score [14] | PBM binding z-score [15] | PBM binding z-score [16] | PBM binding z-score [17] | PBM binding z-score [18] | PBM binding z-score [19] | PBM binding z-score [20] |
| --- | --- | --- | --- | --- | --- | --- | --- | --- | --- | --- | --- | --- | --- | --- | --- | --- | --- | --- | --- | --- |
| ATCGAAAGGTCGACGGTGAGTATACCCACCCGAA | 4.38 | 3.44 | 0.131 | 2.47 | 0.548 | 4.12 | 2.45 | 3.09 | 1.17 | 2.63 | -0.188 | 1.6 | 0.9 | 0.777 | 1.58 | 2.43 | -0.256 | 3.22 | 0.352 | 3.8 |
| AGTTAAAGTTCAGGACGAGGTAACGTAAAGCACG | 3.69 | 3.97 | 1.7 | 1.91 | 0.474 | 2.83 | 2.49 | 3.2 | 1.18 | 2.14 | -0.314 | 1.18 | 0.861 | 1.1 | 2.09 | 2.95 | 1.51 | 2.66 | 0.705 | 4.06 |
| ATCTCTAGGTAAAAGTTCAGGGAATCCCGAGGAT | 1.28 | 1.71 | 1.26 | 1.12 | 1.04 | 4.42 | 8.19 | 7.53 | 7.81 | 8.27 | 2.01 | 3.72 | 1.02 | 1.51 | 1.25 | 1.96 | 1.15 | 2.06 | 1.33 | 2.62 |
| TCTAGCAGGCCAGAGGGTCACTGAAGAGGTACGG | 0.95 | 1.08 | -0.818 | 1.01 | -1.1 | 2.79 | 1.69 | 2.79 | 1.92 | 2.4 | 1.24 | 0.963 | -0.7 | -1.2 | 0.503 | 1.53 | -0.448 | 2.29 | -0.0509 | 2.34 |
| CCTTCTAGGTCATGGTCAGCTAATCTACAGTATG | 3.87 | 2.77 | 0.676 | 2.12 | 0.355 | 4.37 | 5.63 | 5.39 | 2.57 | 4.28 | 7.22 | 6.72 | 1.58 | 1.21 | 2.24 | 1.7 | 0.327 | 2.63 | 1.36 | 4.08 |
| GGAACGAGGGTAAGTTGATAGCAGAGTTTGATGG | -0.0165 | -0.0993 | -0.232 | -0.276 | -0.358 | 0.189 | 0.422 | 0.00426 | -0.0948 | -0.0902 | 1.59 | 0.763 | 0.619 | 0.0122 | 0.193 | 0.0431 | 0.405 | -0.00911 | 0.262 | 0.727 |
| TCGAGTAGGCTACCAATGGGGCATTCAGCTTTCT | -0.523 | -0.102 | -1.06 | -0.127 | -1.18 | 0.0161 | -0.358 | 0.198 | 1.19 | 0.625 | 1.55 | 0.414 | -0.67 | -1.72 | -1.23 | -0.438 | -0.888 | -0.72 | -1.3 | -0.208 |
